Where “and” joins values, the source holds several entries; their conditions need not be identical. Equal values may be shown once. Records with an inconclusive call do not appear. A number with no mark means an inactive call. Calls follow the shape of the dose curve; as a rule, active = well fitted curve in either direction with a large enough effect (not every such curve was filed as active); inconclusive = small, poorly fitted or top-dose-only effect, or another doubt; inactive = flat fitted curve, though single readings scatter.
Test: AP1 Signaling Pathway (AID 357)
Settings: ME-180 AP-1-bla reporter, EGF-induced, beta-lactamase ratio, 5 h; at 7.69 µM (top of the series)
From the text: NCGC Assay Overview: Activator protein-1 (AP-1), a transcription factor, plays an important role in tumor genesis by regulating genes involved in cell proliferation, differentiation, apoptosis, and angiogenesis. AP-1 activity is induced by a complex network of signaling pathways that involves extracellular signals, such as growth factors. The AP-1 protein complex formed from c-Fos and c-Jun binding to the AP-1 response element results in transcriptional activation of genes containing such elements within their promoter. Low molecular weight molecules have been discovered and developed to modulate various components of these signaling pathways, for example, MAP kinase inhibitors. However, many points of pathway modulation remain untested due to the lack of chemical probes making this signaling locus of general interest. Using a beta-lactamase reporter-gene under control of the AP-1 response element, a cell-based assay [CellSensor(TM) AP-1-bla ME-180 developed by Invitrogen Corp.] was used to measure EGF-induced signaling. Library compounds were measured for their ability to modulate positively or negatively the action of EC50 EGF on reporter gene activity. Compounds were screened in a titration series in 1536-well format. Positive and negative modulators were identified based on the AC50 values derived from the screening data.
NCGC Assay Protocol Summary: 2500 cells/5uL in Opti-MEM medium containing 0.5% dialyzed FBS, 0.1 mM NEAA, 1 mM sodium pyruvate and 10 mM HEPES was dispensed into 1536-well plates and cells were cultured at 37 degrees Celsius overnight. […] After centrifugation at 1000 rpm for 2 seconds the plates were incubated at 37 degrees Celsius for 5 hours. 1 uL of CCF4-dye mixture was added to each well. After incubated at room temperature for 2.5 hours the plates were measured on an EnVision plate reader at Excitation 405nm, Emission1=460nm and Emission 2=530nm. The %Activity was determined from the ratio of 460nm/530nm.
% is scaled to controls: 0 for no effect and ±100 for the full control effect.

**Q.** With `O=C(O)CP(=O)(O)O` as the compound, how does the activity change, negative = inhibition read?
**A.** Its activity change, negative = inhibition is 0.401%.

Same assay, conditions: ME-180 AP-1-bla reporter, EGF-induced, beta-lactamase ratio, 5 h; at 17.2 µM (top of the series)

**Q.** With `C[C@]12CCC(=O)C=C1CC[C@@H]1[C@@H]2CC[C@@]2(C)[C@H]1CC[C@]2(O)C(=O)CO` as the compound, how does the activity change, negative = inhibition read?
**A.** The activity change, negative = inhibition was 14.7%.

**Q.** Which activity change, negative = inhibition does the source give for `Nc1nc(N)c2nc(-c3ccccc3)c(N)nc2n1` here?
**A.** Its activity change, negative = inhibition is 16.6% and 10.9%.

**Q.** For `CCCCNc1ccc(C(=O)OCCN(C)C)cc1`, which activity change, negative = inhibition is on record?
**A.** Its activity change, negative = inhibition is -19.5%.

**Q.** For `O=C1CC2(CCCC2)CC(=O)N1CCCCN1CCN(c2ncccn2)CC1`, which activity change, negative = inhibition is on record?
**A.** Its activity change, negative = inhibition is -0.287%.

**Q.** For `Cc1ccc(Cl)c(Nc2ccccc2C(=O)O)c1Cl`, which activity change, negative = inhibition is on record?
**A.** Its activity change, negative = inhibition is -18.4%.

**Q.** For `Cc1nc2ccccn2c(=O)c1CCN1CCC(C(=O)c2ccc(F)cc2)CC1`, which activity change, negative = inhibition is on record?
**A.** Its activity change, negative = inhibition is -5.86%.

**Q.** For `CCO/C([O-])=N/c1c[n+](N2CCOCC2)no1`, which activity change, negative = inhibition is on record?
**A.** The activity change, negative = inhibition was -2.58% and 9.89%.

**Q.** For `O=C(CCNNC(=O)c1ccncc1)NCc1ccccc1`, which activity change, negative = inhibition is on record?
**A.** The activity change, negative = inhibition was -5.47% and 0.412%.

**Q.** With `CN(C)CCOC(=O)COc1ccc(Cl)cc1` as the compound, how does the activity change, negative = inhibition read?
**A.** Its activity change, negative = inhibition is 0.605%.

**Q.** With `c1cnc(N2CCN(Cc3ccc4c(c3)OCO4)CC2)nc1` as the compound, how does the activity change, negative = inhibition read?
**A.** Its activity change, negative = inhibition is -7.76%.

**Q.** For `CCN(CC)CCOCCOC(=O)C1(c2ccccc2)CCCC1`, which activity change, negative = inhibition is on record?
**A.** Its activity change, negative = inhibition is -7.4%.

**Q.** Which activity change, negative = inhibition does the source give for `CCCC(C(=O)OCCN(CC)CC)(c1ccccc1)c1ccccc1` here?
**A.** Its activity change, negative = inhibition is 16.9%.

**Q.** Which activity change, negative = inhibition does the source give for `CN(C)C(=O)Oc1cccc([N+](C)(C)C)c1` here?
**A.** The activity change, negative = inhibition was 6.9% and 1.34% and 7.06%.

**Q.** With `C#CCN(C)CCCOc1ccc(Cl)cc1Cl` as the compound, how does the activity change, negative = inhibition read?
**A.** The activity change, negative = inhibition was -12.7%.

**Q.** For `Cc1nc2sccn2c(=O)c1CCN1CCC(=C(c2ccc(F)cc2)c2ccc(F)cc2)CC1`, which activity change, negative = inhibition is on record?
**A.** The activity change, negative = inhibition was -9.89%.

**Q.** With `CC(=O)Nc1nnc(S(N)(=O)=O)s1` as the compound, how does the activity change, negative = inhibition read?
**A.** The activity change, negative = inhibition was 2.87%.

**Q.** For `CCN(CC)CC(=O)Nc1c(C)cccc1C`, which activity change, negative = inhibition is on record?
**A.** Its activity change, negative = inhibition is 8.06% and 2.56% and 5.37%.

**Q.** With `CCN(CC)CCNC(=O)c1cc(S(C)(=O)=O)ccc1OC` as the compound, how does the activity change, negative = inhibition read?
**A.** Its activity change, negative = inhibition is -0.734% and 2.54%.

**Q.** For `COc1cc(C(=O)OCCCN2CCCN(CCCOC(=O)c3cc(OC)c(OC)c(OC)c3)CC2)cc(OC)c1OC`, which activity change, negative = inhibition is on record?
**A.** Its activity change, negative = inhibition is 24.5%.

Same assay, conditions: ME-180 (cervical carcinoma) AP-1-bla reporter, EGF-induced, beta-lactamase ratio, 5 h; at 38 µM (top of the series)

**Q.** For `Nc1nc(N)c2nc(-c3ccccc3)c(N)nc2n1`, which activity change, negative = inhibition is on record?
**A.** Its activity change, negative = inhibition is -2.44%.

**Q.** Which activity change, negative = inhibition does the source give for `CCCCNc1ccc(C(=O)OCCN(C)C)cc1` here?
**A.** The activity change, negative = inhibition was 22.1%.

**Q.** For `O=C1CC2(CCCC2)CC(=O)N1CCCCN1CCN(c2ncccn2)CC1`, which activity change, negative = inhibition is on record?
**A.** Its activity change, negative = inhibition is -2.42%.

**Q.** Which activity change, negative = inhibition does the source give for `Cc1ccc(Cl)c(Nc2ccccc2C(=O)O)c1Cl` here?
**A.** Its activity change, negative = inhibition is -15.5%.

**Q.** With `Cc1nc2ccccn2c(=O)c1CCN1CCC(C(=O)c2ccc(F)cc2)CC1` as the compound, how does the activity change, negative = inhibition read?
**A.** Its activity change, negative = inhibition is 5.6%.

**Q.** With `CCO/C([O-])=N/c1c[n+](N2CCOCC2)no1` as the compound, how does the activity change, negative = inhibition read?
**A.** The activity change, negative = inhibition was 19.4%.

**Q.** Which activity change, negative = inhibition does the source give for `O=C(CCNNC(=O)c1ccncc1)NCc1ccccc1` here?
**A.** Its activity change, negative = inhibition is 1.11%.

**Q.** Which activity change, negative = inhibition does the source give for `CN(C)CCOC(=O)COc1ccc(Cl)cc1` here?
**A.** The activity change, negative = inhibition was -0.251%.

**Q.** With `O=C(O)CP(=O)(O)O` as the compound, how does the activity change, negative = inhibition read?
**A.** Its activity change, negative = inhibition is 7.05%.

**Q.** With `c1cnc(N2CCN(Cc3ccc4c(c3)OCO4)CC2)nc1` as the compound, how does the activity change, negative = inhibition read?
**A.** The activity change, negative = inhibition was 13.9%.

**Q.** For `CCN(CC)CCOCCOC(=O)C1(c2ccccc2)CCCC1`, which activity change, negative = inhibition is on record?
**A.** Its activity change, negative = inhibition is 16.3%.

**Q.** With `CCCC(C(=O)OCCN(CC)CC)(c1ccccc1)c1ccccc1` as the compound, how does the activity change, negative = inhibition read?
**A.** Its activity change, negative = inhibition is 20.9%.

**Q.** For `CN(C)C(=O)Oc1cccc([N+](C)(C)C)c1`, which activity change, negative = inhibition is on record?
**A.** Its activity change, negative = inhibition is -1.33%.

**Q.** For `C#CCN(C)CCCOc1ccc(Cl)cc1Cl`, which activity change, negative = inhibition is on record?
**A.** Its activity change, negative = inhibition is -0.876%.

**Q.** For `Cc1nc2sccn2c(=O)c1CCN1CCC(=C(c2ccc(F)cc2)c2ccc(F)cc2)CC1`, which activity change, negative = inhibition is on record?
**A.** The activity change, negative = inhibition was -17.2%.

**Q.** With `CCNC(=O)N1CCN(CCCC(c2ccc(F)cc2)c2ccc(F)cc2)CC1` as the compound, how does the activity change, negative = inhibition read?
**A.** Its activity change, negative = inhibition is 1.34%.

**Q.** Which activity change, negative = inhibition does the source give for `CC(=O)Nc1nnc(S(N)(=O)=O)s1` here?
**A.** Its activity change, negative = inhibition is 2.53%.

**Q.** Which activity change, negative = inhibition does the source give for `CCN(CC)CC(=O)Nc1c(C)cccc1C` here?
**A.** The activity change, negative = inhibition was 19.9%.

**Q.** With `CCN(CC)CCNC(=O)c1cc(S(C)(=O)=O)ccc1OC` as the compound, how does the activity change, negative = inhibition read?
**A.** Its activity change, negative = inhibition is 5.15%.

**Q.** Which activity change, negative = inhibition does the source give for `COc1cc(C(=O)OCCCN2CCCN(CCCOC(=O)c3cc(OC)c(OC)c(OC)c3)CC2)cc(OC)c1OC` here?
**A.** Its activity change, negative = inhibition is 15.7%.

Reference: PubChem BioAssay (NCATS)
